# Source: PubChem BioAssay AID1645859 (Buhrlage Lab, Dana-Farber Cancer Institute and Novartis …, 2021)
# Among all 47,000 compounds or so, about 95 (0.2%) were called active. The entries come from a sample that favours actives as a whole. Unmarked numbers belong to inactive results. Cut-off read from the data, not from the text of the source: active = inhibition above about 30%; inactive = the rest.
# Biological target: Ubiquitin carboxyl-terminal hydrolase isozyme L1 (Homo sapiens) (UniProt P09936)
# Assay: blocks human UCHL1 ubiquitin-rhodamine cleavage (AID 1645859)
# Settings: purified UCHL1, Ub-rhodamine cleavage fluorescence; at 20 µM; active compounds read high
# Ubiquitin carboxyl-terminal hydrolase isozyme L1 (Homo sapiens), sequence (P09936 whole entry, looked up): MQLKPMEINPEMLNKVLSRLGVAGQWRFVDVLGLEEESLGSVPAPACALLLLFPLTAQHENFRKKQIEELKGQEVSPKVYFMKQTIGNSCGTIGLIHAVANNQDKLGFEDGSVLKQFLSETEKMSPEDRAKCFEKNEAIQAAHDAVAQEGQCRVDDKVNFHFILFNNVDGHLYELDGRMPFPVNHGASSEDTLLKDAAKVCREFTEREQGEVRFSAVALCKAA
row,SMILES,inhibition
1,CC(=O)c1ccc(S(=O)(=O)Nc2cccc(-c3nc4cccnc4s3)c2C)cc1,0.0973%
2,COc1ccc(NC(=O)C2=C(C)Nc3ncnn3C2c2cccc(OCc3ccc(F)cc3)c2)c(OC)c1 (stereo not drawn),4.6%
3,Cc1nn(-c2ccc(Cl)cc2)c2c1C(c1cccc(Br)c1)N1C(=N2)N(C)c2c1c(=O)n(C)c(=O)n2C (stereo not drawn),-0.542%
4,CCOc1ccccc1-c1nc(-c2nnn(Cc3ccccc3)c2C)no1,7.54%
5,O=C(c1noc2ccc(S(=O)(=O)N3CCCC3)cc12)N1CCCC1,0.984%
6,O=C(C1=Cc2ccccc2OC1)N1CCN(c2ccccc2)CC1,0.226%
7,O=C(Nc1nnc(-c2cccc([N+](=O)[O-])c2)o1)C1CCN(S(=O)(=O)c2ccc3c(c2)CCC3)CC1,5.08%
8,CC(C)[C@H](NC(=O)[C@@H]1Cc2c([nH]c3ccccc23)C2c3ccccc3C(=O)N21)C(=O)NCCc1ccccc1 (stereo partly drawn),0.101%
9,CC(C)NC(=O)[C@H]1CCS(=O)(=O)[C@@H]2CN(Cc3ccccc3)C[C@H]12,3.58%
10,Fc1ccccc1Cn1c(COc2ccccc2)nc2ccccc21,8.93%
11,O=C1NC[C@@H](Cc2ccccc2)NC(=O)C2(C/C=C/COc3ccccc31)CCNCC2,2.07%
12,O=C(O)C1CCCN1Cc1c(-c2cccs2)nc2ccccn12 (stereo not drawn),-7.21%
13,O=C(Cn1cnc(S(=O)(=O)N2CCc3ccccc32)c1)Nc1ccc2c(c1)OCO2,-7.24%
14,O=C1NC(=O)N2Cc3ccccc3CN(C(=O)c3ccc(Cl)cc3)CC12 (stereo not drawn),0.947%
15,Cc1ccc(NC(=O)N2CCSc3ccccc32)cc1,-0.231%
16,Cc1cccc(CNC(=O)C2CCCN(S(=O)(=O)Cc3ccc(F)cc3)C2)c1 (stereo not drawn),3.47%
17,CCN1CCN(c2ccc(-c3nc(-c4cccc(F)c4)no3)cn2)CC1,-1.45%
18,N#Cc1ccc(Oc2nc(-c3ccccc3)nnc2-c2ccccc2)cc1,-0.193%
19,O=C(CN1C(=O)C2CCCC2=Nc2ccccc21)Nc1ccc(F)cc1F (stereo not drawn),2.04%
20,CNc1cncc(C2CCCN2S(=O)(=O)N2CCCC2)n1 (stereo not drawn),1.24%
21,COc1ccc(NC(=O)c2cnc(N3CCCC3)nc2C)cc1OC,2.41%
22,CCc1cnc(N2CCC3(CC2)CC(Oc2cccnc2)C3)nc1,-4.29%

row,SMILES,inhibition
1,Cc1ccc(NC(=O)CCc2nc(CSc3nnc(-c4ccco4)o3)no2)cc1C,1.67%
2,Cc1nc(-c2csc(S(=O)(=O)NC3CC3)c2)no1,-2.36%
3,O=C(Cn1c(=O)n(Cc2cccs2)c(=O)c2cc(Cl)ccc21)NCC1CCCO1 (stereo not drawn),0.727%
4,CO[C@H]1C[C@@H]2CC[C@@H](C)[C@@](O)(O2)C(=O)C(=O)N2CCCC[C@H]2C(=O)O[C@H]([C@H](C)C[C@@H]2CC[C@@H](O)[C@H](OC)C2)CC(=O)[C@H](C)/C=C(\C)[C@@H](O)[C@@H](OC)C(=O)[C@H](C)C[C@H](C)/C=C/C=CC=C1C,6.78%
5,O=c1c2ccccc2c(-c2nc(-c3ccncc3)no2)cn1-c1ccc(F)cc1,3.33%
6,O=C(NC1CC1)c1cn(-c2cc(-c3nc(C4CC4)no3)ccn2)cn1,2.22%
7,c1ccc2c(c1)NCCC(c1ccc3c(c1)OCO3)N2 (stereo not drawn),-0.387%
8,COc1cccc(CNC(=O)CN2C(=O)CCc3cc(Br)ccc32)c1,3.25%
9,Cc1ccc(C)c(CSC2=NCCN2C(=O)c2ccco2)c1,-0.972%
10,Cc1cnn(CC2CCCN2Cc2nc(-c3ccco3)no2)c1 (stereo not drawn),-8.36%
11,COCCn1ccc2nc(C)c(C(=O)N3CCN(c4cc(C)ccc4C)CC3)cc2c1=O,1.94%
12,COC[C@H]1C[C@@H]2CN(S(=O)(=O)c3ccccc3OC)C(C)[C@H]1N2C (stereo partly drawn),0.608%
13,CS(=O)(=O)N1CCn2c(nnc2-c2cncc(Br)c2)C1,1.7%
14,Cc1ccc(C)c(NC(=O)C(Sc2nnc(-c3ccccc3)n2C)c2ccccc2)c1 (stereo not drawn),0.846%
15,O=C(NCCN1CCOCC1)C1CCN(c2ccc(N3CCCCC3)nn2)CC1,-0.229%
16,CCOC(=O)c1noc2ncnc(Nc3ccc4c(c3)OCCO4)c12,2.47%
17,O=C(Cc1ccccc1Cl)Nc1ccc(N2CCOCC2)cc1,2.8%
18,CSc1ncnc2c1sc1nc(-c3ccccc3)c3c(c12)CC(C)(C)OC3,2.83%
19,Cc1ccccc1NC(=O)Cc1csc2nc(-c3ccc(F)cc3)cn12,6.49%
20,Cc1ccccc1Cn1cc(/C=C2/C(=N)N3N=C(COc4ccccc4)SC3=NC2=O)c2ccccc21,-1.05%
21,Cc1ccc(S(=O)(=O)N2CCC(c3nc(C(=O)N(C)C)c(C)o3)CC2)c(C)c1,-3.64%
22,O=C(CCc1c[nH]c2ccccc12)N1CCN(C(=O)C2CCCO2)CC1 (stereo not drawn),-0.0658%

row,SMILES,inhibition
1,CN1Cc2ccccc2CC2(CC(Nc3ccc(C(=O)O)cc3)C2)C1=O (stereo not drawn),-3.39%
2,O=C(NC1CC1)c1nc(-c2ccc(-n3cccc3)cc2)no1,1.38%
3,O=C(Nc1cccc(-c2cccc(F)c2)c1)C1CCN(Cc2cccc3c2OCO3)CC1,6.73%
4,CC1(C)CC(=O)N(CC(=O)N2CCCCC2)c2ccccc2S1(=O)=O,0.351%
5,Cc1ccccc1CN1C(=O)N(c2cccc(F)c2)c2ncccc2S1(=O)=O,3.52%
6,Cc1cc(N(C)C)nc(N2CCN(S(=O)(=O)c3ccc(-c4ccccc4)cc3)CC2)n1,1.74%
7,COc1ccc(C)cc1NC(=O)NC1(c2nc(C)no2)CCCCC1,-4.28%
8,O=C(C1CCC1)N1CCN2C(=O)c3ccccc3[C@H]2C1,-4.57%
9,Cc1c(-c2nn3c(-c4ccco4)nnc3s2)cccc1[N+](=O)[O-],61.3% (active)
10,CCc1cccc(NS(=O)(=O)c2ccc3c(c2)C(C)(C)C(=O)N3)c1,4.05%
11,O=C1OCC2=C1C(c1ccccc1)CC(=O)N2c1cccc(F)c1 (stereo not drawn),-0.0471%
12,Cc1ccc(C)c(S(=O)(=O)NCC(c2ccc3c(c2)CCN3C)N2CCCC2)c1 (stereo not drawn),-2.82%
13,COCCCn1c(C(=O)N2CCC(C)CC2)cc2c(=O)n3ccccc3nc21,-5.93%
14,COCCC(=O)N1CCC2(C/C=C/Cc3ccccc3OCC(=O)NCCNC2=O)CC1,3.12%
15,Cc1nnc2ccc(-c3ccc(NC(=O)c4ccc(Br)o4)cc3)nn12,7.55%
16,Cn1cc2nc(SCC(=O)NCc3ccc(Cl)cc3)n(CC3CC3)c(=O)c2n1,-3.8%
17,Cc1nc(C2CCN(C(=O)C(C)(C)C)CC2)cc(N2C(=O)OCC2C(C)C)n1 (stereo not drawn),-3.66%
18,Cc1cc(OCc2ccc(Cl)cc2Cl)cc2c1C(=O)CC(C)(C)O2,3.56%
19,O=C1N[C@H]2OCCC[C@H]2[C@H](c2cccc(CNC(=O)c3ccon3)c2)N1,1.68%
20,CC(C)Cc1ncc(CCCN=C(N)N)[nH]c1=O,-8.33%
21,Cc1nc(N2CCOCC2)ncc1-c1cc(=O)[nH]c(N2CCC(Cc3ccccc3)CC2)n1,5.31%
22,Cc1ccc(CN2CN(C3CCN(C(=O)c4ccoc4)CC3)CC2=O)c(C)c1,-0.0513%

row,SMILES,inhibition
1,Cc1nc(Nc2ccccn2)cc(C2CCCN2Cc2ncc[nH]2)n1 (stereo not drawn),-2.35%
2,CN(C)S(=O)(=O)N1C[C@H](OCc2ccccn2)[C@H]2OCCC[C@H]21,-1.03%
3,O=C1CC2(C(=O)N(Cc3cccc(Cl)c3)c3ccccc32)c2cn[nH]c2N1 (stereo not drawn),-5.23%
4,CCc1nnc2ccc(C(=O)N3CCN(c4ccccn4)CC3)cn12,1.5%
5,CCc1nc(SCC(=O)Nc2cccc(OC)c2)c2c(=O)n(C)c(=O)n(C)c2n1,-0.222%
6,FC(F)(F)c1ccc(-c2nnc(SCCOc3ccccc3)o2)cc1,11.1%
7,O=C1CCCN1c1ccc(S(=O)(=O)N2CCc3ccccc3C2)cc1,-1.26%
8,Cc1cc(F)ccc1NC(=O)c1cc(C2CC2)n2nccc2n1,1.97%
9,CCN1CCN(c2ncc(C(=O)Nc3ccc(F)cc3)c(C)n2)CC1,-0.515%
10,COc1ccccc1C1CNCCN1Cc1cnc(N(C)C)nc1 (stereo not drawn),-0.867%
11,CCn1nccc1-c1cccc(-c2noc(-c3ccccn3)n2)c1,3.84%
12,CN(C(=O)CC(NC(=O)c1ccccc1)(c1ccccc1)c1ccccc1)c1ccccc1,1.79%
13,COc1ccc(-n2ncc3c2NC(=O)CC32C(=O)N(CC(C)C)c3ccc(F)cc32)cc1 (stereo not drawn),3.31%
14,Cc1noc(C2CN(Cc3nccs3)Cc3ccnn3C2)n1 (stereo not drawn),-2.68%
15,Cc1cc(/C=C2/C(=N)N3C=CSC3=NC2=O)c(C)n1-c1ccc(F)cc1,-13%
16,Cc1nc2c(c(=O)[nH]1)C(c1ccc(OCc3ccccc3F)cc1)CC(=O)N2 (stereo not drawn),-1.23%
17,Cc1cnn(CC2CCCCN2C(=O)Cc2c(C)noc2Cl)c1 (stereo not drawn),0.232%
18,CC1CCN(C(=O)Cn2c(=O)n(Cc3ccccc3)c(=O)c3cc(Cl)ccc32)CC1,3.62%
19,Cn1cccc1/C(C#N)=C\c1ccc2c(c1)OCO2,12.5%
20,COC(=O)CC[C@H]1CNC(=O)[C@@H]2[C@@H](CCN2C2CCCCC2)N1C,8.17%
21,Fc1cc(F)cc(-c2noc3ncnc(N(Cc4ccco4)CC4CCCO4)c23)c1 (stereo not drawn),0.782%
22,O=C(NC1CCOCC1)N[C@H]1C[C@H]2CN(Cc3ccccc3)Cc3ccccc3CN2C1,1.49%
